Holding throughout (assay type): functional
Experiment [1] relates to Plasmodium falciparum. The experiment in a line: GSK_TCMDC: Inhibition of Plasmodium falciparum 3D7 in whole red blood cells, using parasite LDH activity as an index of growth. Test compounds present at 2uM.
For experiment [2], the system named is Plasmodium falciparum. The experiment in a line: GSK_TCMDC: Inhibition of Plasmodium falciparum Dd2 in whole red blood cells, using parasite LDH activity as an index of growth. Test compounds present at 2uM.
The subject of experiment [3] is HepG2. The experiment in a line: GSK_TCMDC: Percent inhibition of human HepG2 cell line. Test compounds present at 10uM.

SMILES strings stand for the structures.

28 compounds from ChEMBL document CHEMBL1157539, “Thousands of chemical starting points for antimalarial lead identification” (Nature, 2010) can be followed below.

What is called Inhibition is the relative decrease from the control value, in per cent. Low values mean a response near the control, high ones a response far below the control.

Consider `Cl.N=C(N)c1ccc(NN=Cc2ccc(Oc3ccc(C(=N)N)cc3)cc2)cc1`, for which the values for the Inhibition in experiment [1], in experiment [2] and in experiment [3] were 99%, 100% and 18%, respectively.
The corresponding values for `O=C(NCCc1ccccc1)N(Cc1cccc(-c2ccc(CNC3CCCC3)cc2)c1)C1CCN(Cc2ccccc2)CC1.O=C(O)C(F)(F)F` are 98%, 84% and 36%.
The matching figures for `COCCCN=C(S)NN=C(C)c1ccccn1`: 100%, 99% and 55%.
The matching figures for `O=C(O)C(F)(F)F.O=S(=O)(NCCN1CCCC1)c1ccc(-c2cccc(CNCc3ccccc3)c2)s1`: 94%, 43% and 44%.
In the case of `NCCc1cccc(-c2cnc3[nH]cc(-c4ccc(C(=O)O)cc4)c3c2)c1.O=C(O)C(F)(F)F`, the Inhibition in experiment [1] is 99%; in experiment [2] it was 98%; in experiment [3] it was 4%.
The corresponding values for `COc1ccc2ncc(F)c(CCN3CC(O)C(CNCc4ccc5c(c4)OCCO5)C3)c2n1.Cl` (centres undefined) are 94%, 35% and 18%.
The corresponding values for `Cc1ccc(C(=O)Nc2cccc(-c3ccc(N4CCN(C)CC4)nn3)c2)cc1[N+](=O)[O-]` are 99%, 40% and 32%.
The matching figures for `Cc1cc(NC(c2ccc(Cl)cc2)c2ccc3cccnc3c2O)no1` (centres undefined): 88%, 26% and 50%.
With `COc1ccc(-c2cnc(N)c(-c3ccc(C(N)=O)cc3)c2)cc1OC`, the Inhibition in experiment [1] came to 96%; in experiment [2], 98%; in experiment [3], 11%.
The matching figures for `N#Cc1ccc(-c2cnc3ccc(NCCc4cccnc4)nn23)cc1`: 99%, 81% and 27%.
The matching figures for `Cc1ccc(-n2cc(CNCC3CCN(CCO)CC3)c(-c3ccc(F)cc3)n2)cc1`: 91%, 18% and 29%.
The corresponding values for `CN(c1ccc(NC(=O)Nc2cc(C(C)(C)C)on2)cc1)c1ccnc(NCCOC(=O)Nc2cc(C(C)(C)C)on2)n1.O=C(O)C(F)(F)F` are 100%, 54% and 59%.
For the compound `COC(=O)c1ccc(NC(=O)Nc2ccc(Cn3ncc(N4CCCNCC4)c(Cl)c3=O)cc2)cc1.O=C(O)C(F)(F)F`, the values for the Inhibition in experiment [1], in experiment [2] and in experiment [3] were 83%, 43% and 0%, respectively.
The matching figures for `CCC(=O)c1cc(C(=O)NCCc2cccc(OC)c2)ccc1OC`: 83%, 12% and 0%.
Consider `C=CCC(C)n1ncc2c3c(N)nc(N)nc3ccc21` (centres undefined), for which the Inhibition in experiment [1] is listed as 93%; in experiment [2], 95%; in experiment [3], 66%.
The matching figures for `COc1ccc(-c2ccnc(-c3cccc(-c4ccccn4)n3)c2)cc1`: 97%, 84% and 44%.
Regarding `O=C(Cc1ccc(NC(=O)c2ccc(O)c(-c3cccc([N+](=O)[O-])c3)c2)cc1)NCCN1CCCCC1`, the Inhibition in experiment [1] is 89%; in experiment [2] it was 3%; in experiment [3] it was 4%.
As for `Cc1ccc(-c2cncc(-c3cc(NC4CCN(Cc5ccccc5)CC4)nc(-c4ccccc4)n3)c2)cc1`, the Inhibition is recorded as 100% in experiment [1], 66% in experiment [2] and 0% in experiment [3].
Regarding `Cc1ccccc1C1CCN(C2CCC(NC(=O)/C=C/c3cccc(Cl)c3)CC2)CC1` (centres undefined), the Inhibition is reported as 98% in experiment [1], 34% in experiment [2] and 70% in experiment [3].
The corresponding values for `COc1ccc(C(=O)N2CCC3(CC2)C(=O)N(CC(=O)NCC2CCCCC2)CN3c2ccccc2)cc1` are 100%, 99% and 18%.
On to `O=c1cc(NCCC(CNCc2cc3ccccc3o2)NCc2cc(Br)cc(Br)c2)[nH]c2ccccc12` (centres undefined), for which the Inhibition is 100% in experiment [1], 94% in experiment [2] and 6% in experiment [3].
The corresponding values for `COc1ccc(OCc2ccccn2)c(C2CCN(CCCCNC(=O)c3ccc(NC(=O)c4ccc(Cl)cc4)cc3)CC2)c1.Cl` are 98%, 71% and 18%.
The corresponding values for `Cc1[nH]c(C)c(-c2ccc(OCc3ccccc3)cc2)c(=O)c1Br` are 97%, 96% and 19%.
The matching figures for `CCOc1ccc2c(=NN=Cc3ccccc3OC)cc(C)[nH]c2c1`: 99%, 93% and 11%.
For `O=C(C=Cc1ccc(Cl)c(Cl)c1)NCCCCCN1CCC(CCNC(=O)C(c2ccccc2)c2ccccc2)CC1`, the values for the Inhibition in experiment [1], in experiment [2] and in experiment [3] were 90%, 43% and 61%, respectively.
The corresponding values for `CNc1ccc(CNCc2cccc(-c3ccc(-c4nc5cccc(C)c5[nH]4)cc3)c2)cc1.O=C(O)C(F)(F)F` are 100%, 83% and 26%.
The matching figures for `CN1CCN(CCCN(C(=O)Nc2cc(C(F)(F)F)cc(C(F)(F)F)c2)c2ccccc2Cc2ccccc2)CC1`: 89%, 92% and 35%.
The matching figures for `CCN(CC)CCNC(=O)c1ccc(Nc2ncc([N+](=O)[O-])c(Nc3ccccc3OC)n2)cc1.Cl`: 97%, 58% and 59%.
